Sampled rows, rich in hits. Any-hit rate of the full collection: about 21%.
Shiga toxin inh = A qHTS for Small Molecule Inhibitors of Shiga Toxin | Vero cells, Shiga toxin protein synthesis inhibition reporter | inhibition, % at 38.7 µM | actives 9.2% (n = 290,000) | AID 2315, 2010; in the data active means inhibition mostly above about 28%, no sharp cut-off; inactive means mostly below about 43%; further: 0% is about no effect
Pf growth 48h = Primary qHTS for delayed death inhibitors of the malarial parasite plastid, 48 hour incubation; Potency, µM (doses to about 28.7 µM), without a hit: at the top dose activity change, negative = inhibition, most hits filed as inhibitors; P. falciparum luciferase growth in erythrocytes, 48 h; AID 504832, 2011; actives 5.9% (n = 310,000); further: potency means the concentration at half of the fitted maximal effect; on the % scale 0 is the no-effect control and ±100 the full control effect
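Erythrocytes infected with P. falciparum carrying an integrated firefly luciferase reporter (2% hematocrit, 0.1% parasitemia final) were exposed to compounds in RPMI 1640 with 0.5% Albumax at 37 C, 5% CO2. Growth inhibition was scored as reduced luminescence.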
Pf growth 96h = Primary qHTS for delayed death inhibitors of the malarial parasite plastid, 96 hour incubation | AID 504834, 2011 | P. falciparum luciferase reporter growth, 96 h | Potency, µM (titrated, usually from 28.7 µM), inactives show at the top dose activity change, negative = inhibition, hits mostly inhibitors | actives 6.9% (n = 320,000); further: potency means the concentration at half of the fitted maximal effect; on the % scale 0 is the no-effect control and ±100 the full control effect
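96 h incubation, 37 C, 5% CO2, of luciferase-reporter P. falciparum-infected RBCs (2% hematocrit, 0.05% parasitemia final) with test compounds; endpoint luminescence.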
Cycloheximide cs = Cycloheximide Counterscreen for Small Molecule Inhibitors of Shiga Toxin. cell reporter, cycloheximide protein synthesis inhibition counterscreen. actives 12% (n = 300,000). max response, %; in the data active means max response mostly above about 13%, no sharp cut-off; inactive means mostly below about 14%; further: read at 38.3 µM for the half of the compounds with a filed dose; 0% is about no effect
* = called active by the depositor; ? = inconclusive; nt = no result shown. Unless noted, the call rests on the fitted dose curve; in most records, active means well fitted inhibition curve with a large enough effect; inconclusive means small, poorly fitted or top-dose-only effect, or another doubt; inactive means no such curve, though single readings can be large or run the other way.

SMILES	Shiga toxin inh	Pf growth 48h	Pf growth 96h	Cycloheximide cs
O=C(Nc1ccccc1)C1=C[C@@H](C2CC2)C[C@@H](OCc2ccc(CO)cc2)O1	47*	4%	7%	35*
COc1cc(-c2cc(C(=O)Nc3ccc(O)cc3)c3ccccc3n2)cc(OC)c1OC	-8	?	?	-2
O=S(=O)(Nc1ccc(-n2cnnn2)cc1)c1cccc(Cl)c1	nt	?	-1%	nt
NC(=O)CSc1nccn1Cc1ccccc1	-4	?	0%	7
CC(/C=N/NC(=O)Cc1cccs1)=C\c1ccccc1	42*	77%	88%	60*
Cc1ccnc(NC(=O)c2cc([N+](=O)[O-])cc([N+](=O)[O-])c2)c1	21	?	11%	7
COc1ccc(NC(=O)N2CCCc3cc(C)ccc32)c(OC)c1	14	-15%	?	2
Cc1c(C(=O)NCCC2=CCCCC2)cccc1[N+](=O)[O-]	94*	41%	?	35*
CCc1nnc(N/N=C/c2cc(C)c(C)cc2C)n1N	10	-19%	?	-2
COc1ccc(Cl)cc1S(=O)(=O)N(C)CC(=O)NCc1ccc2c(c1)OCO2	28	10%	?	-2
COC(=O)c1ccccc1NC(=S)NC(NC(=O)c1ccccc1[N+](=O)[O-])C(Cl)(Cl)Cl (stereo unspecified)	-5	5%	7.4µM*	-4
C/C(=N\NC(=O)NC1CCCCC1)c1ccco1	23	-11%	28%	12*
O=[N+]([O-])c1cccc(S(=O)(=O)NC2CC3CCC2C3)c1 (stereo unspecified)	nt	10%	-25%	-1
CCCCNC1C(CC)C(CCC)C(C#N)(C#N)C1(C#N)C#N (stereo unspecified)	16	12µM*	?	10
O=C(Nc1ccc(-c2nc3ccccc3c(=O)o2)cc1)c1ccco1	-5	5%	-16%	-4
CCSc1nnc(NC(=O)c2cccs2)s1	101*	99%	107%	35*
CC(C)C12CN3CC(C(C)C)(CN(C1)C3c1ccc([N+](=O)[O-])o1)C2=O (stereo unspecified)	4	2.1µM*	28%	-2
O=c1c(C=NCCN2CCNCC2)c(O)n(C2CCCCC2)c(=O)n1C1CCCCC1	-15	13µM*	?	-4
O=C(Nc1nccs1)c1cc2c(s1)-c1ccccc1OC2	71*	nt	-4%	21*
O=C(Nc1nccs1)c1ncc(Cl)c(Cl)c1Cl	66*	-23%	-16%	42*
COC(=O)C[C@]1(C(=O)OC)CN(C#N)N(c2ccc(Cl)cc2)C12c1ccccc1-c1ccccc12	-11	3.7µM*	3.7µM*	-8
CCOC(=O)N1CCN(C(=O)c2cc(COc3ccc(Cl)cc3OC)on2)CC1	-6	3%	?	-2
CCCCCN(C(=O)CCC(=O)OCc1ccccc1F)c1c(N)n(CCCC)c(=O)[nH]c1=O	nt	?	40%	nt
Cc1cccc(NC(=O)CCC(=O)N/N=C/c2ccco2)c1	-8	-8%	?	-3
Cc1[nH][nH]c(=O)c1C(c1ccccc1[N+](=O)[O-])C(C#N)C#N (stereo unspecified)	4	-5%	13µM*	2
SMILES	Shiga toxin inh	Pf growth 48h	Pf growth 96h	Cycloheximide cs
COc1ccccc1N=NC1C(=O)N(C(N)=S)N=C1C (stereo unspecified)	nt	11%	-25%	1
CC(=O)Nc1ccc(S(=O)(=O)N2CCN(C(=O)c3ncoc3-c3ccc(C)cc3)CC2)cc1	12	0%	-1%	-1
CCn1cc(C2Nc3ccccc3C(=O)N2O)c(C)n1 (stereo unspecified)	44*	47%	-13%	12*
COc1ccc(CN2C(=NC(=O)C3CCCO3)SC3CS(=O)(=O)CC32)cc1 (stereo unspecified)	-7	1%	40%	1
CCN(CC(=O)Nc1ccc2c(c1)OCCO2)S(=O)(=O)c1ccc(C)cc1	-8	13%	nt	11
COc1ccc(CC(=O)O/N=C(\N)c2ccc(C)cc2)cc1	118*	56%	59%	47*
O=CN1CCN(c2c([N+](=O)[O-])c(=O)oc3ccccc23)CC1	17	0%	?	4
Cc1nc2ccccn2c1C(=O)N/N=C/c1ccccc1	48	-5%	38%	20*
COc1ccc(C)cc1NC(=O)CN(c1ccccc1)S(C)(=O)=O	43	2%	?	-4
COc1ccccc1CN(C)C(=O)C(NC(=O)Cc1cccc2ccccc12)C(C)C (stereo unspecified)	-8	?	?	-1
NC(=O)C1CCN(C(=O)CCSCc2ccccc2)CC1	7	?	?	24*
CN1C2CCC1/C(=C\c1ccccc1)C(=O)/C2=C\c1ccccc1	-8	1µM*	?	15
CCOC(=O)[C@@H]1[C@H]2COc3ccc(Br)cc3[C@@H]2N2C(=O)N(c3ccc(C(F)(F)F)cc3)C(=O)[C@@]12C	1	?	9.3µM*	-3
Cc1cccc(C(=O)OC(C)C(=O)Nc2ccc(S(=O)(=O)Nc3ncccn3)cc2)c1C (stereo unspecified)	nt	-2%	3%	nt

High-throughput results deposited in PubChem by National Center for Advancing Translational Sciences (NCATS).
